Screening results: PubChem BioAssay, National Center for Advancing Translational Sciences (NCATS)
An excerpt weighted towards active compounds, which were near 15% of everything screened.
TDP1 cell noCPT: qHTS for Inhibitors of human tyrosyl-DNA phosphodiesterase 1 (TDP1): qHTS in cells in absence of CPT; DT40 Tdp1-/- hTDP1 cells, no CPT, ATP luminescence, 48 h; Potency, µM (doses to about 46.2 µM), hits mostly inhibitors; 420,000 tested, 15% active; note: nearly all actives have a fitted effect of over 55% in size
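Luminescent ATP content (CellTiter-Glo) served as the growth readout. Knockout chicken DT40 cells expressing human TDP1 were exposed to compounds without camptothecin for a minimum 48 hr at 37 °C.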
ELG1 DNA repair: ELG1-dependent DNA repair inhibition; HEK293T ELG1-luciferase reporter, luminescence, 16 h; DNA damage induced by 5-fluorouridine; Potency, µM (highest dose often 46.1 µM), most hits filed as inhibitors; 330,000 tested, 2.3% active; AID 504467; note: nearly all actives have a fitted effect of over 55% in size
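Cells (2,000 per well) received 5-fluorouridine plus test compound or DMSO and were incubated 16 hr at 37 °C, 5% CO2. Luciferase activity was read by luminescence 30 min after ONE-Glo addition; signal suppression marked inhibition of damage-induced ELG1 function.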
12-LOX inh: ALOX12 (human) lipoxygenase inhibition; P18054; purified 12hLO, xylenol orange hydroperoxide absorbance; Potency, µM (series often up to 108 µM), usual class: inhibitors; 580,000 tested, 1.1% active
Target sequence (P18054 whole entry, looked up): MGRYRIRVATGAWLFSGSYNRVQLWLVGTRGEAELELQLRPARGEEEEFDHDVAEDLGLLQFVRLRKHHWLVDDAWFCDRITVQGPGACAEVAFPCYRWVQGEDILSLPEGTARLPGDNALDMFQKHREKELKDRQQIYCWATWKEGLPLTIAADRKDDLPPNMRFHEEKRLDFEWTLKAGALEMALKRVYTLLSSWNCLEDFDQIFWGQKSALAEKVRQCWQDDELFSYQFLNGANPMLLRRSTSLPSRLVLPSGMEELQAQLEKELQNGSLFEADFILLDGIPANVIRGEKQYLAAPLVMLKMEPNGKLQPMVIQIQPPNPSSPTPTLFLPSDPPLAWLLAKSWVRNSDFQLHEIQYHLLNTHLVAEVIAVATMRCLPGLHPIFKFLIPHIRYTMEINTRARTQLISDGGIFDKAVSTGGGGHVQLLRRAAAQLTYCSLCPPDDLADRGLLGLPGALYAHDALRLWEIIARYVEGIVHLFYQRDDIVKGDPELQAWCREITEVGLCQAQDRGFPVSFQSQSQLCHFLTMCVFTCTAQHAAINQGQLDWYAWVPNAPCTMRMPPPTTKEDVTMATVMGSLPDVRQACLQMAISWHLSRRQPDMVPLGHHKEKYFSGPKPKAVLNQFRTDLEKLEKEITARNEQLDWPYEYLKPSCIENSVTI
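Purified human 12hLO at 150 nM in 25 mM Hepes, 0.01% Triton X-100, pH 7.0, preincubated 15 min at room temperature with compound. Reaction started with 40 uM arachidonic acid, 30 min at room temperature. Hydroperoxide measured by Fe-xylenol orange, 573/405 nm absorbance ratio.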
TDP1 cell CPT: growth inhibition of DT40 Tdp1-/-;hTDP1 cells with camptothecin (screen for TDP1 inhibitors); chicken DT40 Tdp1-/-;hTDP1 cells + 20 nM CPT, ATP luminescence, 48 h; Potency, µM (titrated, usually from 46.2 µM), actives largely listed as inhibitors; AID 686979; 420,000 tested, 12% active; note: nearly all actives have a fitted effect of over 55% in size
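Chicken DT40 Tdp1-/- cells stably complemented with human TDP1 were seeded at 400 cells/well in medium containing 20 nM camptothecin, exposed to pin-transferred compounds, and grown at 37 °C for at least 48 hr. Viability was read as ATP luminescence.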
RORgamma inh: inhibitors of mouse ROR gamma transcriptional activity. P51450. Drosophila S2 Gal4-RORgamma UAS-luciferase reporter, 20 h. Potency, µM (series often up to 53.6 µM), hits mostly inhibitors. 310,000 tested, 5.4% active. AID 2551; note: nearly all actives have a fitted effect of over 60% in size
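ROR gamma transcriptional activity was tracked as Gal4-UAS luciferase output in stably transfected Drosophila Schneider cells, with compound added 1 hr before 700 uM copper sulfate induction and a 20 hr ambient-temperature incubation.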
VP16 counter: Gal4-VP16 reporter inhibition counter-screen | 310,000 tested, 3.5% active | Potency, µM (doses to about 53.6 µM), usual class: inhibitors | Drosophila S2 Gal4-VP16 UAS-luciferase, luminescence, 20 h | AID 2546;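 note: Gal4-VP16 expression switched on by copper sulfate through the metallothionein promoter; nearly all actives have a fitted effect of over 50% in size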
Hits are given with their value; - = inactive; ? = inconclusive; . = not tested or not shown; [ ] = another dose, or the depositor's remark. Calls come from the whole dose curve; as a rule, active = well fitted curve in the direction sought with a large enough effect; inconclusive = small, poorly fitted or top-dose-only effect, or another doubt; inactive = no such curve, though single readings can be large; an effect the other way counts as inactive or inconclusive.

SMILES	TDP1 cell noCPT	ELG1 DNA repair	12-LOX inh	TDP1 cell CPT	RORgamma inh	VP16 counter
O=[N+]([O-])c1ccc(Sc2nnnn2-c2ccccc2)nc1	3.66µM	?	-	3.26µM	3.55µM	?
Cc1ccccc1CNC(C)(C)CO	.	.	-	.	.	.
Cc1cc(C)c(-n2nnnc2SCC(=O)NCCc2ccccc2)c(C)c1	.	.	-	.	.	.
O=C(c1ccccc1C(F)(F)F)N1CCc2nc3cc[nH]n3c(=O)c2C1	.	.	-	.	.	.
COc1cccc(/C=C(\C#N)c2ccccc2)c1OC(C)C	.	.	-	.	.	.
CCCCCNC(=O)C(c1cccc2ccccc12)n1c(=O)c(-c2ccco2)nc2ccccc21 (configuration not stated)	?	.	10µM	?	.	.
Cc1cccc(Nc2nc3c(s2)CCCC3)c1	18µM	?	?	23µM	-	-
CC1CCN(c2ccc3c(c2)S(=O)(=O)c2cccc(C(=O)NCc4cccc(F)c4)c2C3=O)CC1	18.4µM	?	-	?	.	.
O=C(c1ccc(Cl)cc1)N1CCC(N2CCCS2(=O)=O)CC1	.	.	-[6.33 µM]	.	.	.
CCN(CC)S(=O)(=O)c1ccc(S(=O)(=O)N2CCCC(C(=O)NC3CC3)C2)cc1 (configuration not stated)	5.8µM	-	-	1.3µM	?	?
CCCCc1nc2n[nH]c(N)c2c2c1CCCC2	-	-	-	-	-	-
CCOC(=O)c1cc(-c2ccc(C)cc2)n(CCC(=O)NCCc2ccc(C)cc2)c1C	18.4µM	.	-	?	.	.
CCCCc1ccc(NC(=S)NCCc2ccc(S(N)(=O)=O)cc2)cc1	?	?	-	-	?	8.91µM
O=C(NCc1n[nH]c(=S)n1-c1ccc(F)cc1)c1ccc(S(=O)(=O)N2CCCCC2)cc1	-	-	?	-	-	-
Cc1cc(C)cc(NC(=S)NN)c1	-	-	?	-	7.9µM	?
CCC1CN(C(=O)C2CCN(S(=O)(=O)c3c(C)noc3/C=C/c3ccc(C)cc3)CC2)c2cc(C)ccc2O1 (configuration not stated)	-	.	-	-	.	.
COCCCNC(=O)N1CCC2(CC1)CN(Cc1ccc(OC)cc1)C2=O	.	.	-	.	.	.
CCOC(=O)C1=C[C@@H](CC)N(S(=O)(=O)c2ccc(C)cc2)[C@H]1c1cccs1	16µM	.	-	15µM	.	.
CC(C)(C)C(=O)NC(c1ccc(Cl)cc1)c1cccnc1 (configuration not stated)	.	.	-	.	.	.
N#C/C(=C\c1ccc([N+](=O)[O-])o1)c1nc2ccccc2[nH]1	0.82µM	?	-	0.58µM	2µM	1.6µM
O=C1NCCCCCCN(C(=O)c2ccco2)[C@H]2C[C@H](c3nc(Cc4ccccc4)no3)C[C@@H]12	.	.	-	.	.	.
COc1ccc(C(C)=O)c(OCc2ccccc2C#N)c1	.	.	-	.	.	.
O=C(N/N=C/c1ccccc1OCc1ccccc1Cl)c1cccnc1	23µM	-	-	?	?	-
CCCCCCCCNS(=O)(=O)CCNCc1ccccc1OC	21µM	.	?	?	.	.
COc1cc(OC)cc(C(=O)NCC(=O)Nc2ccc(-c3ccccc3)cc2)c1	18µM	?	-	16µM	?	-
O=C(NC12CC3CC(CC(C3)C1)C2)C1CC=CCC1 (configuration not stated)	.	.	-	.	.	.
COCCN1CCCCCC(O)c2cc(C(=O)NCCCN(C)C)ccc21 (configuration not stated)	.	.	-	.	.	.
Cn1c(=O)c2c(nc(NCCc3ccccc3)n2Cc2cccc(Br)c2)n(C)c1=O	13µM	.	-	12µM	.	.
